KDM5B inhibitor – blocks human KDM5B histone demethylase activity. Q9UGL1. KDM5B demethylase, FDH-coupled NADH fluorescence (FDH is formaldehyde dehydrogenase). Potency, µM (titrated, usually from 57.7 µM), actives largely listed as inhibitors. 2.6% of 220,000 active. AID 1347165; note: potency is the fitted concentration of half-maximal effect; 0% is about no effect; nearly all actives have a fitted effect of over 70% in size
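Compound dilutions met 200 nM (final) KDM5BΔAP for 10 min at room temperature before substrate addition. The substrate mix held 12.5 µM H3K4me3 with cofactors 25 µM α-ketoglutarate and 50 µM Fe²⁺. NADH signal gain over 30 min defined activity.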
IP6K1 inhibitor – IP6K1 kinase inhibition. Q92551. IP6K1 kinase, ADP-Glo luminescence, 2 h; active compounds read low. activity change, % (series mostly up to about 58 µM). 0.81% of 140,000 active. AID 1645851; in the data active = activity change below about -25%; note: % is set by controls: 0 for no effect and ±100 for the full control effect
Target sequence (Q92551 whole entry, looked up): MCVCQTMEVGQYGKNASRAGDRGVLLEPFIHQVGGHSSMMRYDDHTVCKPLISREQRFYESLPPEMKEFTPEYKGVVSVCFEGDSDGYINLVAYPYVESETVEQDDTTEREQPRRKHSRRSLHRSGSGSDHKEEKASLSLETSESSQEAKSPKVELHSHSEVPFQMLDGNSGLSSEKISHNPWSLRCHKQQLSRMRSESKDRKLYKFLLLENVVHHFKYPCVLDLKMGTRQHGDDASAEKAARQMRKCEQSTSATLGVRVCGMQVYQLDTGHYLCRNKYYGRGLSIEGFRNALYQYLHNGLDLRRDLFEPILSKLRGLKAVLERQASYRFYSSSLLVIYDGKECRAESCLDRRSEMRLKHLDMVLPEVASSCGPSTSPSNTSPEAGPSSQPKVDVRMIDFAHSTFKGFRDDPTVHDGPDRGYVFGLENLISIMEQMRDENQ
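ADP-Glo luminescence measures ADP made by human IP6K1 during a 2 h RT reaction with ATP/IP6 (mix at 1.3 mM/130 uM); top library doses 57.5 and 19.1 uM final.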
IP6K1 conf – confirmation of human IP6K1 inhibitors; shares compounds with IP6K1 inhibitor; recombinant IP6K1 kinase, ADP-Glo luminescence, 2 h; Potency, µM (doses to about 49 µM), inactives show at the highest dose activity change, negative = inhibition, most hits filed as inhibitors; 13% of 1,200 active; AID 1645852; note: potency is the fitted concentration of half-maximal effect; % is set by controls: 0 for no effect and ±100 for the full control effect; nearly all actives have a fitted effect of over 65% in size
* hit, by the source's call; i = inactive; ? = inconclusive; . = not tested or not shown. Hits are enriched below; roughly 2.8% of the tested compounds scored in any of these assays. Unless noted, calls come from the whole dose curve; as a rule, active = well fitted inhibition curve with a large enough effect; inconclusive = small, poorly fitted or top-dose-only effect; inactive = no such curve, though single readings can be large or run the other way.

SMILES	KDM5B inhibitor	IP6K1 inhibitor	IP6K1 conf
Cc1oc2c(c(C)cc3oc(=O)c(CC(=O)NCCc4ccccc4F)c(C)c32)c1C	i	-27*	-12%
CC1CN(c2ccc(Cl)cc2)C(=O)CN1C(=O)CCn1cccc1 (configuration not stated)	?	-33*	-15%
O=C(Cc1c[nH]c2ccccc12)OCc1ccc(Cl)cc1Cl	i	.	.
CN(C)c1ccc(C(=O)Nc2cnc3ccccc3c2)cc1	i	.	.
COc1ccccc1Nc1nc(N2CCOCC2)c2cnn(C)c2n1	i	.	.
CN(C)S(=O)(=O)N1CCC(Oc2ccc(C(=O)N3C[C@H]4CC[C@H]3C4)cc2)CC1	i	.	.
Fc1cccc(CNc2nc(-c3ccccc3C(F)(F)F)nc3ccccc23)c1	.	.	-8%
CCC1=C(C(=O)OC)C(c2ccccc2)N2C(CC(=O)NCC3CC3)=CSC2=N1 (configuration not stated)	?	25	.
COc1cc2c(cc1OC)C(C[C@H]1CN(S(=O)(=O)c3ccc(F)cc3)CC[C@H]1CC(=O)O)=NCC2	i	5	.
Cc1ccc(C)c(N2CCN(C(=O)c3c4c(nc5ccccc35)C(=O)N(C3CCCCC3)C4)CC2)c1	?	-31*	-9%
COc1ccc(CNC(=O)Cn2cccc2-c2nc(-c3ccc4c(c3)OCO4)no2)cc1OC	i	17	.
C#CCNC(=O)c1nc2sccn2c1-c1cccc(C(F)(F)F)c1	.	17	.
O=C(NCc1ccccc1)N1CCC2(CC1)N(Cc1cccc(F)c1)C(=O)CS2=O (configuration not stated)	.	-12	.
CC(C)(C)OC(=O)N1CCC(c2c(C(=O)NCCc3ccccc3)cnn2-c2ccc(F)cc2)CC1	i	-26*	20%
C[C@@H]1CCN(C(=O)CC#N)C[C@@H]1N(C)c1ncnc2[nH]ccc12	.	.	4%
COc1ccc(CCNC(=O)CN2C(=O)COc3ccccc32)cc1OC	i	-34*	2%
Cn1nc(C2CCNC2)c2c(C(=O)NCc3ccncc3)cc(C3CC3)nc21 (configuration not stated)	?	-5	.
COc1ccc(-c2cccc(C(=O)NCc3ccccc3Cl)c2)nn1	.	12	.
O=C(Cc1c[nH]c2ncc(-c3ccccc3)cc12)Nc1ccc(Cl)cc1	i	-11	.
N#Cc1cccc(NC(=O)c2cc3c(s2)CCCC3)c1	i	.	.
COc1ccc(C2=C(C)C(=O)N(Cc3ccc(C(=O)Nc4cccc(F)c4)cc3)S2(=O)=O)cc1	?	-9	.
COc1ccc(C(=O)Nc2noc3ccccc23)cc1	i	-58*	7.3µM*
N#CCCNC(Cc1ccccc1)C(=O)O (configuration not stated)	i	.	.
O=[S+]1([O-])NC2(CCN(Cc3cccnc3)CC2)COc2ccccc21	i	18	.
N#CC1CCN(C(=O)C2CCCCN2Cc2ccc(-c3ccsc3)cc2)CC1 (configuration not stated)	.	3	.
SMILES	KDM5B inhibitor	IP6K1 inhibitor	IP6K1 conf
Cc1noc(C)c1[S+](=O)([O-])N1CCCN(c2ccc3nnc(-c4ccccc4)n3n2)CC1	.	-9	.
O=C(NCC1Cn2cccc2C(=O)N1Cc1ccccc1)c1ccsc1 (configuration not stated)	i	-4	.
O=C(Nc1ccccc1F)c1ccc(-c2ccccc2)s1	?	-30*	-12%
O=C(NC1CC1)c1nc(-c2cccnc2)c2cnccn12	?	6	.
COc1ccc(C(=O)N(Cc2cc(OC)c(OC)c(OC)c2)CC2CCCO2)cc1 (configuration not stated)	?	-25*	5%
O=S(=O)(NC1CCN(c2ccc3nnc(-c4ccccc4)n3n2)CC1)c1cccs1	.	-27*	?
O=c1nc(-c2ccccn2)sc2ccccc12	.	-54*	-18%
COc1ccc(NC(=O)C2CCN(C(=O)c3ncn4c3COC(c3ccccc3)C4)CC2)cc1 (configuration not stated)	i	-30*	-13%
CCOCCNC(=O)CNC(=O)c1ccc(-c2cccc(C(F)(F)F)c2)cc1	.	-1	.
CCn1ncc(NC(=O)Cn2ncc3cc(-c4ccc(C(=O)N(C)C)cc4)ccc32)n1	?	-5	.
CCn1nc(C)c(CCNC(=O)C2CCC(=O)N(C3CCCC3)C2)c1C (configuration not stated)	i	-25*	-9%
O=C(NC1CC1)c1cn2cc(-c3cccc(C(F)(F)F)c3)sc2n1	.	-3	.
Cc1ccc(NC(=O)c2oc3c(c2C)-c2[nH]ncc2CC3)c(Cl)c1	?	-45*	-18%
CCCC(=O)NC1CN(c2ccnc3ccnn23)C1	.	21	.
O=C(Cn1nc2c(cc1=O)CCCC2)N1CCc2c([nH]c3ccccc23)C1	?	31	.
O=C(c1nc2cccnc2n(C2CC2)c1=O)N1CCN(C(=O)C2CCCC2)CC1	.	-5	.
Clc1ccc2c(c1)-n1cc(-c3ccccc3)nc1CO2	i	-28*	?
N#CC1CCN(C(=O)C2CCN(c3nccc(Nc4ccccc4F)n3)CC2)CC1	.	2	.
OCCCNc1cc(-c2ccnc(Nc3cccc(Cl)c3)n2)ccn1	.	-26*	?
CNc1nc2c(c(C(=O)N3CCCC3)n1)CN(C(=O)C(C)n1cc(C)cn1)CC2 (configuration not stated)	?	-2	.
O=C(NOC[C@H](O)CO)c1ccc(F)c(F)c1Nc1ccc(I)cc1F	.	-6	-1%
CCOc1ccc(CN2C(=O)c3ccccc3Sc3ccc(C(=O)NCc4ccco4)cc32)cc1	?	13	.
Cc1ccc(-c2cc(C(F)(F)F)nn2-c2ccc(S(N)(=O)=O)cc2)cc1	.	7	.
Cc1cccc(NC(=O)CSc2cn(CC(=O)N3CCCCCC3)c3ccccc23)c1	i	-41*	-4%
CCOC(=O)c1ccc(NC2SC(=O)N(Cc3cccc(C(=O)O)c3)C2=O)cc1 (configuration not stated)	i	-46*	?
SMILES	KDM5B inhibitor	IP6K1 inhibitor	IP6K1 conf
CC(C)NC(=O)N1Cc2ccccc2OC2(CCN(C(=O)c3cccc4[nH]ccc34)CC2)C1	i	-4	.
O=C(Nc1ccc(F)cc1)C1CCN(c2ccnc3ccnn23)CC1	.	7	.
COc1ccc(C2=C(C)C(=O)N(Cc3ccc(C(=O)Nc4ccc(F)cc4C)cc3)S2(=O)=O)cc1	?	-30*	-1%
COc1cc(Nc2ccc([N+](=O)[O-])cc2C(=O)O)cc2ccccc12	.	-25*	?
CCCCNC(=O)C1CCN(c2nc3ccccc3nc2C(F)(F)F)CC1	i	-29*	2%
CC(C)CC(=O)NCCNC(=O)c1cc2ccccc2n1C	i	.	.
CCc1cccc(CC)c1N(COC)C(=O)Cn1c(C)nc2ccccc21	?	-33*	13%
O=Cc1ccc(-c2ccc(C(=O)O)cn2)cc1	22µM*	-27*	6%
CCCn1cc(C(=O)NCC2COc3cc(OC)ccc3C2)c(C)n1 (configuration not stated)	i	-1	.
O=C1NCc2ccccc2CC12CCN(C/C=C/c1ccccc1)CC2	?	6	.
Oc1cccc(-c2nc(N3CCOCC3)c3oc4ncccc4c3n2)c1	.	.	?
COc1cccc(-c2ncc3c(n2)OCCN(c2ccccc2)C3=O)c1	28µM*	-27*	?
COC(=O)N1CCCC1C(=O)N1CCC(c2nc3ccncc3[nH]2)CC1 (configuration not stated)	.	1	.
COc1ccccc1Cn1c(=O)c(C(=O)NCc2ccccc2)nc2cccnc21	.	-2	.

Screening results as filed in PubChem BioAssay.
